From PubChem BioAssay (EPA / NIEHS) come the findings set out here.

One may read the AC50 as the concentration at which the activity in the assay is half-maximal.

Records with an inconclusive call do not appear. Calls of active or inactive are those of the source. The calls were made as follows, unless noted: active = hit-call score of the fitted dose curve at least 0.9, where 1 is the maximum; inactive = score below 0.9.

Read-out in experiment [1]: Monocyte Chemoattractant Protein-1 (MCP1), CCL2 (gene 6347)
Put plainly: BSK_LPS_MCP1: BioMAP Diversity Plus: LPS Assay for Monocyte Chemoattractant Protein-1 (MCP1) Biomarker Activity (AID 2283081). The conditions noted are these: primary human HUVEC with PBMC; actives raise or lower the signal. In a few lines: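 Human umbilical vein endothelial cells co-cultured with PBMC, LPS-stimulated; secreted MCP-1 measured by ELISA 24 h after compound addition. Bidirectional curve fitting against DMSO baseline; SRB total-protein staining in parallel cultures for cytotoxicity.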

Experiment [2] in a line: BSK_LPS_PGE2: BioMAP Diversity Plus: LPS Assay for Prostaglandin E2 (PGE2) Biomarker Activity (AID 2283082). The conditions noted are these: primary human HUVEC with PBMC; actives raise or lower the signal. An outline of the steps: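 Compounds were added to the LPS co-culture of endothelium and PBMC, and PGE2 was measured by ELISA after 24 h. Responses in either direction were fitted with DMSO as baseline.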

Read-out in experiment [3]: Tissue Factor, F3 (gene 2152)
Put plainly: BSK_LPS_TissueFactor: BioMAP Diversity Plus: LPS Assay for Tissue Factor Biomarker Activity (AID 2283084). The conditions noted are these: primary human HUVEC with PBMC; actives raise or lower the signal. An outline of the steps: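 Human umbilical vein endothelial cells co-cultured with PBMC were dosed with compound. Cell-surface CD142 was measured by ELISA 24 h later. Activity was fitted bidirectionally against DMSO, with SRB total-protein staining in parallel cultures for cytotoxicity.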

Read-out in experiment [4]: Tumor necrosis factor (Homo sapiens) (UniProt P01375)
Put plainly: BSK_LPS_TNFa: BioMAP Diversity Plus: LPS Assay for Tumour Necrosis Factor alpha (TNFa) Biomarker Activity (AID 2283085).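 As to AC50: TNFa protein level quantified by ELISA in the co-culture.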 The conditions noted are these: primary human HUVEC with PBMC; actives raise or lower the signal. An outline of the steps:
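Cells (umbilical vein endothelium plus peripheral blood mononuclear cells) were dosed with chemical, incubated 24 h, then TNFa was quantified by ELISA; values derive from bidirectional fitting with DMSO as baseline.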

Read-out in experiment [5]: Vascular cell adhesion molecule 1 (VCAM1), VCAM1 (gene 7412)
Put plainly: BSK_LPS_VCAM1: BioMAP Diversity Plus: LPS Assay for Vascular cell adhesion molecule 1 (VCAM1) Biomarker Activity (AID 2283086). The conditions noted are these: primary human HUVEC with PBMC; actives raise or lower the signal. In a few lines: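 Cells are dosed in an LPS-stimulated endothelial/mononuclear co-culture and, after 24 h, VCAM-1 is quantified by ELISA. Activity in either direction is fitted relative to the DMSO negative control.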

Read-out in a further experiment: CD38, CD38 (gene 952)
As to the kind of experiment: BSK_SAg_CD38: BioMAP Diversity Plus: SAg Assay for CD38 Biomarker Activity (AID 2283087). Conditions: primary human HUVEC with PBMC; actives raise or lower the signal. In a few lines: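 CD38 quantified by ELISA (fluorescence) in a superantigen-activated endothelial cell–PBMC co-culture at 24 h post-dose. Activity fitted in both directions relative to DMSO; parallel SRB and Alamar Blue cytotoxicity read-outs.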

Read-out in another experiment: CD40, CD40 (gene 958)
Put plainly: BSK_SAg_CD40: BioMAP Diversity Plus: SAg Assay for CD40 Biomarker Activity (AID 2283088). The conditions noted are these: primary human HUVEC with PBMC; actives raise or lower the signal. In a few lines: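 HUVEC plus PBMC co-culture, superantigen-activated, with CD40 read by ELISA 24 h after dosing. Curves fitted in both directions against DMSO. Overt cytotoxicity checked by parallel SRB total-protein staining.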

Read-out in the next experiment: CD69, CD69 (gene 969)
As to the kind of experiment: BSK_SAg_CD69: BioMAP Diversity Plus: SAg Assay for CD69 Biomarker Activity (AID 2283089).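 As to AC50: cell surface CD69 protein quantified by ELISA with fluorescence detection.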 Conditions: primary human HUVEC with PBMC; actives raise or lower the signal. In a few lines:
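Primary human vascular co-culture (umbilical vein endothelium with peripheral blood mononuclear cells) exposed to test chemical for 24 h. CD69 levels quantified by fluorescence ELISA; DMSO served as negative control for bidirectional fitting.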

Read-out in experiment [6]: Monocyte Chemoattractant Protein-1 (MCP1), CCL2 (gene 6347)
As to the kind of experiment: BSK_SAg_MCP1: BioMAP Diversity Plus: SAg Assay for Monocyte Chemoattractant Protein-1 (MCP1) Biomarker Activity (AID 2283090). Conditions: primary human HUVEC with PBMC; actives raise or lower the signal. In a few lines:
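Values derive from bidirectional fitting of ELISA-measured MCP1 against DMSO controls. Readings were taken 24 h after dosing human vascular endothelial cells co-cultured with peripheral blood mononuclear cells under superantigen stimulation.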

Read-out in experiment [7]: E-selectin (Homo sapiens) (UniProt P16581)
As to the kind of experiment: BSK_SAg_Eselectin: BioMAP Diversity Plus: SAg Assay for Eselectin Biomarker Activity (AID 2283091). Conditions: primary human HUVEC with PBMC; actives raise or lower the signal. An outline of the steps:
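Human umbilical vein endothelial cells co-cultured with peripheral blood mononuclear cells, SAg system. E-selectin is measured by ELISA 24 h after dosing and fitted bidirectionally against DMSO. Cytotoxicity is checked by SRB staining of parallel cultures.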

Read-out in experiment [8]: Monokine induced gamma interferon (MIG), CXCL9 (gene 4283)
Put plainly: BSK_SAg_MIG: BioMAP Diversity Plus: SAg Assay for Monokine induced gamma interferon (MIG) Biomarker Activity (AID 2283092). The conditions noted are these: primary human HUVEC with PBMC; actives raise or lower the signal. An outline of the steps:
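Endothelial cells and PBMC were co-cultured, exposed to test chemicals, and sampled 24 h later. MIG was measured by ELISA, and responses were fitted in both directions relative to DMSO.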

Experiment [9] is described as follows: BSK_SAg_PBMCCytotoxicity: PBMC Cytotoxicity Assessment in the BioMAP Diversity Plus: SAg Assay (AID 2283093).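 Also: fitted both ways against DMSO so a hit may be loss or gain of signal.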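 As to AC50: PBMC superantigen activated with SEB plus TSST-1 one hour after compound addition.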 Conditions: primary human HUVEC with PBMC. In a few lines:
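PBMC viability by Alamar Blue reduction, fluorescence read at 546/580 nm after 6 h dye exposure. Cells were dosed 1 h before SEB plus TSST-1 activation (20 ng/mL final each), then held 90 h; endothelial/PBMC human co-culture.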

Experiment [10] is described as follows: BSK_SAg_Proliferation: Cell Proliferation Assessment in the BioMAP Diversity Plus: SAg Assay (AID 2283095).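 Also: relative cell number as total protein by SRB absorbance in sub-confluent culture.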 The conditions noted are these: primary human HUVEC with PBMC. In a few lines:
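Absorbance of sulforhodamine B at 560 nm reports total protein in a human vascular endothelial/PBMC co-culture after 96 h chemical exposure. Gain or loss of signal is fitted in both directions against DMSO.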

Experiment [11] in a line: BSK_SAg_SRB: Viability Assessment in the BioMAP Diversity Plus: SAg Assay (AID 2283096).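 Also: cells read one day after compound addition; hits may be either gain or loss of signal compared with DMSO.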 Conditions: primary human HUVEC with PBMC. In a few lines: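 Compounds were added to a human vascular co-culture of umbilical vein endothelium and PBMC. After 24 h, parallel cultures were fixed with 10% TCA, stained with 0.1% sulforhodamine B and read at 560 nm. Gain or loss of signal was fitted relative to DMSO.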

Experiment [12] concerns the target human CYP2D6, CYP2D6 (gene 1565) (UniProt P10635). As to the kind of experiment: NVS_ADME_hCYP2D6: NovaScreen (NVS) CYP450-related Enzyme Activity (ADME) Assay for human CYP2D6 (AID 2283107; active = hit-call score of the fitted dose curve at least 0.9, where 1 is the maximum). An outline of the steps: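 Cell-free assay using recombinant human CYP2D6 expressed in insect cells, with a fluorogenic substrate read after 1 h. Primary screen in duplicate at 10 uM; actives followed up in concentration series. Loss of signal fitted relative to acetonitrile.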

The target in experiment [13] is human CYP19A1, CYP19A1 (gene 1588) (UniProt P11511). Put plainly: NVS_ADME_hCYP19A1: NovaScreen (NVS) CYP450-related Enzyme Activity (ADME) Assay for human CYP19A1 (AID 2283098; active = hit-call score of the fitted dose curve at least 0.9, where 1 is the maximum;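 also: potency for inhibitors seen as loss of fluorescent enzyme signal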). An outline of the steps: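 Fluorescence intensity read-out; activity taken as signal loss relative to acetonitrile vehicle. Extracted enzyme, specific substrate, no cells, 0.5 h exposure. Duplicate single-point screen at 10 uM, then concentration–response follow-up for actives.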
human CYP19A1, CYP19A1 (gene 1588), sequence (P11511 whole entry, looked up): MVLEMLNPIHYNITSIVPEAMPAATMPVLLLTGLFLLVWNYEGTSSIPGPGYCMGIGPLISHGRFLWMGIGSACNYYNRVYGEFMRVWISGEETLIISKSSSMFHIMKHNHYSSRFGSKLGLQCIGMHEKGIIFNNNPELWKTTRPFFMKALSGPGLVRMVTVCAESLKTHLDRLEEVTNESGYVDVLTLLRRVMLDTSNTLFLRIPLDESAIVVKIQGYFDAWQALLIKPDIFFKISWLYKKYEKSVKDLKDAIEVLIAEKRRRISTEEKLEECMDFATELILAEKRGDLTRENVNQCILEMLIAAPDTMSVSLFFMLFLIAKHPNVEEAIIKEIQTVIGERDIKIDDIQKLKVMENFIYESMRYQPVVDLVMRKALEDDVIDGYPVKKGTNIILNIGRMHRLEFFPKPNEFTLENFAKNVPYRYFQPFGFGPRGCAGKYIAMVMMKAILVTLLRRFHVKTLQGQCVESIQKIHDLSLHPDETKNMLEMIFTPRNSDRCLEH

human CYP2D6, CYP2D6 (gene 1565), sequence (P10635 whole entry, looked up): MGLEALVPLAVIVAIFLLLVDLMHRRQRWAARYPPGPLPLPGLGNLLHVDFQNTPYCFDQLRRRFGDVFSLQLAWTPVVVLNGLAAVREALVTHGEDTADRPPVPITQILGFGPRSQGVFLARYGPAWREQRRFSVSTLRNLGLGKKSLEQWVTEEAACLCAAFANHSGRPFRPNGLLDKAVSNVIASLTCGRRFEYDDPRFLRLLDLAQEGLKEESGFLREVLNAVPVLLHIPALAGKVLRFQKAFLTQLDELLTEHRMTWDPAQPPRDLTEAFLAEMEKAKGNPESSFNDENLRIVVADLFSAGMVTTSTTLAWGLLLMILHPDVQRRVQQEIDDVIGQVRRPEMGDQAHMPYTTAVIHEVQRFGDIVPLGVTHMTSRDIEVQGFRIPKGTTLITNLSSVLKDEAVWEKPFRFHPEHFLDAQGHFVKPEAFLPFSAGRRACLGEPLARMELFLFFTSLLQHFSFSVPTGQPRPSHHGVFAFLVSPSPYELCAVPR
E-selectin (Homo sapiens), sequence (P16581 whole entry, looked up): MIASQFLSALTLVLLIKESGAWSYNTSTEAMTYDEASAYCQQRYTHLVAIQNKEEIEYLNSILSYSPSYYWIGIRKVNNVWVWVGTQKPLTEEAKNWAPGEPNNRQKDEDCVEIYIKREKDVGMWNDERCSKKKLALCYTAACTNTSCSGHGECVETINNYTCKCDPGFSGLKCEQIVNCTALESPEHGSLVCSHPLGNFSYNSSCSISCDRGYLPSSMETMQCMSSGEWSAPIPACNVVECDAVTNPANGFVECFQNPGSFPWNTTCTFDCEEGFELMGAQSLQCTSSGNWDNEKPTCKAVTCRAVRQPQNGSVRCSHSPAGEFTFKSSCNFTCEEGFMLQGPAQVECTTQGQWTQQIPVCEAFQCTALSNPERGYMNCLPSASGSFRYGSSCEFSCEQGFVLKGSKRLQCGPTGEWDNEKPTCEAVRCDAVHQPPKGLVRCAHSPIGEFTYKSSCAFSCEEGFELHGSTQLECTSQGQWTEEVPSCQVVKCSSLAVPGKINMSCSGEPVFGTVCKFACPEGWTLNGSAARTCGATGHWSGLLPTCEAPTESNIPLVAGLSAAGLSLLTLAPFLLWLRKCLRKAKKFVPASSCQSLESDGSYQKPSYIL
Tumor necrosis factor (Homo sapiens), sequence (P01375 whole entry, looked up): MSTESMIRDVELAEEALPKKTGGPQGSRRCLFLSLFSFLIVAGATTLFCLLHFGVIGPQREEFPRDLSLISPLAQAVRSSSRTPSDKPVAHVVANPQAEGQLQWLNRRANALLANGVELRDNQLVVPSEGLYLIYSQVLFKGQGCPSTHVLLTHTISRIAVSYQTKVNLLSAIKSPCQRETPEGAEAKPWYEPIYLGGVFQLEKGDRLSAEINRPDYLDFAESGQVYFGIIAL

For `CCN(CC)C(=O)N(CC)CC`, the outcome is “inactive” in experiment [1]; “inactive” in experiment [2]; “inactive” in experiment [3]; “inactive” in experiment [4]; “inactive” in experiment [5]; “inactive” with CD38, CD38 (gene 952). The outcome is “inactive” in the experiment with CD40, CD40 (gene 958); “inactive” with CD69, CD69 (gene 969); “inactive” in experiment [6]; “inactive” in experiment [7]; “inactive” in experiment [8]; “inactive” in experiment [9]. Further, the outcome in experiment [10] and in [11] was inactive.

For `CSCCC=O`, the outcome in experiment [1] was “inactive”; in [2], “inactive”; in experiment [3], “inactive”; in [4], “inactive”; in experiment [5], “inactive”; with CD38, CD38 (gene 952), “inactive”. The outcome with CD40, CD40 (gene 958) was “inactive”; with CD69, CD69 (gene 969), “inactive”; in [6] it was “inactive”; in experiment [7], “inactive”; in experiment [8] it was “inactive”; in experiment [9], “inactive”. In addition, the result in experiment [11] was inactive. Also, the AC50 in experiment [10] was 38.6 µM (active).

In the case of `Clc1cc(Cl)c(-c2c(Cl)c(Cl)cc(Cl)c2Cl)cc1Cl`, the outcome in experiment [1], in experiment [2], in [3], in experiment [4], in experiment [6] and in experiment [8] was inactive. Besides, in experiment [11], the result was inactive. Also, the half-maximal activity concentration (AC50) in [5] was 3.5 µM (active); with CD38, CD38 (gene 952) it was 15.6 µM (active); with CD40, CD40 (gene 958) it was 16.3 µM (active); with CD69, CD69 (gene 969), 10 µM (active); in [7], 14.9 µM (active); in experiment [9], 17.4 µM (active). The AC50 in [10] was 14.3 µM (active).

For the compound `COc1cc(Cl)c(OC)cc1N`, the outcome is “inactive” in experiment [1]; “inactive” in experiment [2]; “inactive” in experiment [3]; “inactive” in [4]; “inactive” in [5]; “inactive” with CD38, CD38 (gene 952). Moreover, the outcome with CD40, CD40 (gene 958) was “inactive”; in the experiment with CD69, CD69 (gene 969) it was “inactive”; in experiment [6] it was “inactive”; in [7], “inactive”; in experiment [8], “inactive”; in [9], “inactive”. Moreover, the outcome in experiment [10] and in experiment [11] was inactive. Further, the half-maximal activity concentration (AC50) in [12] was 0.992 µM (active).

As to `O=C1c2ccccc2C(=O)c2c(O)ccc(O)c21`, the outcome is “inactive” in experiment [1]; “inactive” in [5]; “inactive” in the experiment with CD40, CD40 (gene 958); “inactive” with CD69, CD69 (gene 969); “inactive” in experiment [6]; “inactive” in [8]. In addition, the outcome in experiment [11] was inactive. Besides, the AC50 in experiment [2] was 0.233 µM (active); in experiment [3], 3.52 µM (active); in [4], 1.21 µM (active); with CD38, CD38 (gene 952), 13.1 µM (active); in experiment [7], 1.21 µM (active); in [9], 14.4 µM (active). Further, the concentration at half-maximal activity (AC50) in experiment [10] is 16.5 µM (active).

For the compound `CC(=O)C(C)O` (centres undefined), in [12], the AC50 was 5 µM (active).

As to `CCCCCCC(=O)c1ccccc1`, the AC50 in [13] is 5.7 µM (active).

`CCCCC(CC)COC(C)=O` (centres undefined): the half-maximal activity concentration (AC50) in experiment [12] is 5 µM (active).
